Hits are enriched below; roughly 2.2% of the tested compounds scored in any of these assays.
dFosB act-1 – enhances mouse delta FosB homodimer DNA binding | purified delta FosB, TAMRA-CDK5 oligo fluorescence polarization; percent of positive-control signal above neutral wells | activation, % at 25 µM | actives 0.99% (n = 340,000) | AID 493131;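 active = mean activation above about 17%, with every replicate also reaching it, limit read from the data, passing the limit was not always enough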
Target sequence (P13346 whole entry, looked up): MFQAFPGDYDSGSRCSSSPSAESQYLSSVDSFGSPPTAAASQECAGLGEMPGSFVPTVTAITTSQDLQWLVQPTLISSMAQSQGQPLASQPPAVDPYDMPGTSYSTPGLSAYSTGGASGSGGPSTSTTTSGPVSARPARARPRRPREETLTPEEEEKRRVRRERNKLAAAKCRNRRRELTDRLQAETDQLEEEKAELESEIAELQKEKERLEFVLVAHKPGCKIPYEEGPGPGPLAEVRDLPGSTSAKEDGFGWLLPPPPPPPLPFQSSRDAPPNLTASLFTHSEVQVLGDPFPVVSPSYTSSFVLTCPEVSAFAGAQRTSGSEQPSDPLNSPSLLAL
NLRP3 yeast inh – inhibitors of NALP3 inflammasome in yeast; Yeast reconstituted NLRP3/ASC/caspase-1, beta-gal luminescence, 24 h; inhibition, % at 10 µM; actives 0.39% (n = 330,000); AID 2825;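 active = inhibition of 50% or more; inactive = inhibition below 50%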
EBNA-1 inh – blocks EBNA-1 binding to DNA | actives 0.34% (n = 300,000) | inhibition, % at 14.8 µM | EBNA-1 DNA binding, fluorescence polarization; in the data active = inhibition above about 28%
ZTA DNA inh – counter-screen for EBNA-1 inhibitors: inhibitors of Epstein-Barr virus ZTA. ZTA-DNA binding, fluorescence polarization. actives 0.15% (n = 320,000). inhibition, % at 11 µM. AID 2234. P03206; in the data active = inhibition above about 33%
Target sequence (P03206 whole entry, looked up): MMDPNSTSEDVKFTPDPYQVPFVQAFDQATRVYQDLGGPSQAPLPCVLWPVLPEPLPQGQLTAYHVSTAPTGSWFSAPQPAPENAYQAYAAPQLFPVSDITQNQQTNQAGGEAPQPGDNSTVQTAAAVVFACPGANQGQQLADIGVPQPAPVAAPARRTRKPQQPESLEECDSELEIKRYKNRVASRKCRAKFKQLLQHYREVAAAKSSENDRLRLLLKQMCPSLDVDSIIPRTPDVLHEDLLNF
PolyA inh – yeast polyadenylation inhibition. S. cerevisiae SKY197-pL101 polyadenylation reporter, beta-gal luminescence; efflux-impaired pdr1/pdr3 knockout yeast; score 100 = 6 SD above DMSO. activity score, % at 12 µM. actives 0.02% (n = 300,000). AID 1875;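 active = lowest replicate activity score at least 50, where 100 means six control SD above control mean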;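 note: yeast exposed to compound for 9 h at 30 °C; higher score means more reporter readthrough which indicates perturbed polyadenylation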
NALP1 inh – NALP1 inhibition; S. cerevisiae NALP1/ASC/caspase-1 growth, X-gal OD620, 72 h; inhibition, % at 10 µM; actives 0.61% (n = 280,000); in the data active = inhibition mostly above about 24%, no sharp cut-off; inactive = mostly below about 32%
dFosB act-2 – enhances mouse delta FosB homodimer binding to DNA; shares compounds with dFosB act-1; purified delta FosB, TAMRA-CDK5 oligo fluorescence polarization; normalised: neutral wells 0, positive control 100; activation, % at 24.9 µM; 2,400 tested, under 10 active; AID 588690;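 active = highest replicate activation at or above 34% and every replicate reaching that threshold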;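 note: higher polarization means more probe DNA bound by delta FosB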
Each line names hits and unclear results; the compound was inactive in the other large screens (follow-up assays come after a bar, where shown).

O=C1CC2(CCN1)CCN(Cc1ccccc1)CC2	none (no result: NLRP3 yeast inh, EBNA-1 inh, ZTA DNA inh, PolyA inh, NALP1 inh)
COc1cc(C(=O)NCc2ccc(-c3nc4ccccc4o3)cc2)cc(OC)c1OC	dFosB act-1 27 | dFosB act-2 inactive
CCc1nnc(SC(C)C(=O)Nc2nccs2)n1C (configuration not stated)	none
O=C(Nc1nnc(Cc2ccc(F)cc2)s1)Nc1ccccc1F	dFosB act-1 27 | dFosB act-2 inactive
COc1ccc(N(CC(=O)Nc2ccc(OC)c(Cl)c2)S(=O)(=O)c2c(C)noc2C)cc1	none
CCn1c(=O)ccc2cc([N+](=O)[O-])ccc21	none
CCN(CC)S(=O)(=O)c1ccc(OCC(=O)NC(=O)Cc2ccccc2)c([N+](=O)[O-])c1	none (no result: EBNA-1 inh, PolyA inh, NALP1 inh)
CC1Cc2cccc3ccc(=O)n(c23)C1 (configuration not stated)	none (no result: NLRP3 yeast inh, EBNA-1 inh, ZTA DNA inh, PolyA inh, NALP1 inh)
Cc1cccc2nc(-c3cccc(NC(=O)c4ccc(Cl)cc4)c3)cn12	dFosB act-1 20.6 | dFosB act-2 inactive
COCc1c(C(=O)OCc2nc3ccsc3c(=O)[nH]2)oc2ccccc12	none (no result: EBNA-1 inh, PolyA inh, NALP1 inh)
COc1nc(-c2ccc(Cl)cc2)ccc1-c1noc(-c2ccco2)n1	dFosB act-1 30 | dFosB act-2 inactive
Cc1cccc(C(=O)Nc2ccc(C(=O)N/N=C/c3ccc4c(c3)OCO4)cc2)c1	none
O=C(O)c1ccc(/C=N/NC(=O)c2ccc(F)cc2)cc1	none (no result: NALP1 inh)
Cc1ccc(C(=O)NCc2ccc3c(c2)OCO3)o1	none
O=C(O)C1(c2ccccc2)CCN(S(=O)(=O)c2ccc(Br)cc2)CC1	none
COC(=O)Nc1ccc(S(=O)(=O)NNC(=O)c2c(O)c3ccccc3[nH]c2=O)cc1	dFosB act-1 24 | dFosB act-2 inactive
O=C(Nc1nnc(-c2cccs2)s1)c1cccc(F)c1	dFosB act-1 36 (no result: PolyA inh) | dFosB act-2 inactive
CC(=O)Nc1sc(C)c(C)c1C(=O)OCC(=O)NCc1ccc(Cl)cc1	dFosB act-1 90 (no result: EBNA-1 inh, PolyA inh, NALP1 inh) | dFosB act-2 inactive
Cc1cc(C)c(C#N)c(SCC(=O)Nc2nnc(-c3ccccc3)s2)n1	dFosB act-1 39.0 | dFosB act-2 inactive
CC12CCC3c4ccc(O)cc4CCC3C1CCC2=O (configuration not stated)	none (no result: PolyA inh, NALP1 inh)
O=C(Cc1sc(-c2ccccc2Cl)nc1-c1ccccc1)Nc1ccc(F)cc1	dFosB act-1 25 | dFosB act-2 inactive
O=C(CSc1nnnn1-c1ccccc1)Nc1ncc(Cc2ccccc2Cl)s1	dFosB act-1 39 | dFosB act-2 inactive
CCOC(=O)N1CCN(C2=Nc3cccc4cccc2c34)CC1	dFosB act-1 22 | dFosB act-2 inactive
O=C(C[C@@H]1C/C=C\C[C@@H](Cc2ccc(F)cc2)C(=O)OC[C@@H](Cc2ccccc2)NC1=O)N[C@H](CO)Cc1ccccc1	dFosB act-1 32 (no result: EBNA-1 inh, ZTA DNA inh, PolyA inh, NALP1 inh) | dFosB act-2 inactive
Cc1ccccc1OC(C)C(=O)NCCCN1CCOCC1 (configuration not stated)	none
Cc1ccc(NC(=O)c2ncn(CC(=O)NCc3nc4ccccc4[nH]3)n2)cc1C	dFosB act-1 47 (no result: NLRP3 yeast inh, EBNA-1 inh, ZTA DNA inh, PolyA inh, NALP1 inh) | dFosB act-2 inactive
O=C(Nc1nccs1)c1cc(-c2ccccn2)nc2c(Cl)cccc12	dFosB act-1 39 | dFosB act-2 inactive
Cc1cccc(NC(=O)c2cc(-c3cccnc3)nc3c(C)cccc23)n1	dFosB act-1 54.5 | dFosB act-2 inactive
Cc1ccc2c(c1)-c1c(cnn1CC(=O)O)CO2	none
COc1ccc(Cc2nc3ccc(C(=O)N(C)CCn4ccnc4)cc3o2)cc1OC	none
Cc1c(C(=O)N2CCc3ccccc3C2)oc2ccccc12	none
Cc1ccc(Nc2nc(Nc3ccc(C)cc3)nc(SC3=NCCS3)n2)cc1	dFosB act-1 26 | dFosB act-2 inactive
CCc1nccn1S(=O)(=O)c1ccc(Br)cc1Br	none
O=C(CSc1nnc(-c2ccncc2)n1Cc1ccco1)Nc1ccccc1Cl	none
Cc1cccc(NC(=O)Cn2nnc(C(=O)NCc3cccs3)c2N)c1C	dFosB act-1 42 | dFosB act-2 inactive
O=C(O)c1sccc1Oc1ccc(NS(=O)(=O)c2ccccc2)cc1	none
O=C(Nc1nnc(-c2ccccc2SCc2ccccc2)s1)Nc1ccccc1F	dFosB act-1 91 | dFosB act-2 inactive
COc1ccc(C2CC(c3ccccc3)=NN2C(=O)COC(=O)c2cccnc2Cl)cc1 (configuration not stated)	none
Nc1ncnc2c1ncn2[C@@H]1O[C@H](CNS(=O)(=O)c2ccc3c(c2)CCN(C(=O)C(F)(F)F)C3)[C@@H](O)[C@H]1O	none (no result: NLRP3 yeast inh, EBNA-1 inh, ZTA DNA inh, PolyA inh, NALP1 inh)
O=c1cc(-c2ccccc2)oc2cc(O)c(O)c(O)c12	none (no result: EBNA-1 inh, ZTA DNA inh, PolyA inh, NALP1 inh)
CC1CC(C)CN(C(=O)c2ccc(NS(=O)(=O)c3ccc4[nH]c(=O)[nH]c4c3)cc2)C1 (configuration not stated)	none (no result: NALP1 inh)
O=S(=O)(Nc1ncccn1)c1ccc(NC(=S)N2CCN(Cc3ccc(F)cc3Cl)CC2)cc1	none
CC(=O)Nc1ccc(Sc2ncccc2C(=O)Nc2ccc(OC(F)(F)F)cc2)cn1	dFosB act-1 51.3 | dFosB act-2 inactive
Cc1cc(C)cc(NC(=O)CSc2nc(N)c(NC(=O)c3cccs3)c(=O)[nH]2)c1	dFosB act-1 31.1 | dFosB act-2 inactive
O=C(Nc1nccs1)c1cn(-c2ccccc2)nc1-c1ccccc1	none
Cc1ccc(NC(=O)[C@H](Cc2c[nH]c3ccccc23)NC(=O)[C@@H]2Cc3ccccc3CN2)c(C)c1	dFosB act-1 34 | dFosB act-2 inactive
O=C(NC(NC(=O)c1c(F)cccc1F)c1ccc([N+](=O)[O-])cc1)c1c(F)cccc1F	dFosB act-1 24 | dFosB act-2 inactive
O=C(NNC(=O)c1c(O)c2ccccc2[nH]c1=O)c1ccccc1	dFosB act-1 83 | dFosB act-2 inactive
COc1ccccc1CC(=O)Nc1ccc([N+](=O)[O-])cc1O	dFosB act-1 24.0 | dFosB act-2 inactive
COc1ccc(/C=C/C(=O)NC(=S)Nc2ccc(S(N)(=O)=O)cc2)cc1OC	dFosB act-1 47 | dFosB act-2 inactive
CCN(CC)CCN(C(=O)CCS(=O)(=O)c1ccccc1)c1nc2cc(C)cc(C)c2s1	dFosB act-1 43.2 | dFosB act-2 inactive
O=C(COC(=O)c1n[nH]c(=O)c2ccccc12)NC1CCCCC1	dFosB act-1 50 (no result: EBNA-1 inh, PolyA inh, NALP1 inh) | dFosB act-2 inactive
Cc1cccc(OCCn2c(=S)[nH]c3ccccc32)c1	none

From PubChem BioAssay
